The results in this text go back to PubChem BioAssay (NCATS).

The structures appear in SMILES notation. Records with an inconclusive call do not appear. The source made the active and inactive calls. Unless noted, calls come from the whole dose curve.

Test [1] in a line: qHTS for Inhibitors of the Functional Ribonucleoprotein Complex (vRNP) of Lassa (LASV) Arenavirus: LASV Primary Screen - GLuc reporter signal (AID 1347082; calls by dose curve; tested in HEK293 reporter line; note: nearly all actives have a fitted effect of over 60% in size; note: potency is the fitted concentration of half-maximal effect; for activity change, negative = inhibition: % is set by controls: 0 for no effect and ±100 for the full control effect).
Test [2] in a line: qHTS for Inhibitors of the Functional Ribonucleoprotein Complex (vRNP) of Lassa (LASV) Arenavirus: Viability assay - alamar blue signal for LASV Primary Screen (AID 1347083; calls by dose curve; tested in HEK293 reporter line; note: nearly all actives have a fitted effect of over 80% in size; note: potency is the fitted concentration of half-maximal effect).
The nature of test [3]: qHTS for Inhibitors of the Functional Ribonucleoprotein Complex (vRNP) of Lymphocytic Choriomeningitis Arenaviruses (LCMV): Viability assay - alamar blue signal for LCMV Primary Screen (AID 1347085; calls by dose curve; tested in HEK293 reporter line; note: nearly all actives have a fitted effect of over 80% in size; note: potency is the fitted concentration of half-maximal effect).
Test [4] concerns the target Nucleoprotein (Lymphocytic choriomeningitis virus (strain Armstrong)) (UniProt P09992). Briefly: qHTS for Inhibitors of the Functional Ribonucleoprotein Complex (vRNP) of Lymphocytic Choriomeningitis Arenaviruses (LCMV): LCMV Primary Screen - GLuc reporter signal (AID 1347086). For activity change, negative = inhibition: % is set by controls: 0 for no effect and ±100 for the full control effect. Note: nearly all actives have a fitted effect of over 70% in size. Note: potency is the fitted concentration of half-maximal effect.
Test [5] is described as follows: Primary qHTS for Huh7 cytotoxicity: counterscreen for inhibitors of MERS-S pseudotyped particle cell entry (AID 1479147). The following applies: outcome: dose series up to 57.1 µM unless noted.
Test [6] in a line: Primary qHTS for inhibitors of MERS-S pseudo-typed particle cell entry (AID 1479149). For activity change, negative = inhibition: % is set by controls: 0 for no effect and ±100 for the full control effect. Note: nearly all actives have a fitted effect of over 60% in size. Note: potency is the fitted concentration of half-maximal effect.
A short description of test [7]: Primary qHTS for Vero E6 cytotoxicity: counterscreen for inhibitors of SARS-S pseudo-typed particle cell entry (AID 1479150). Particulars: outcome: dose series up to 57.1 µM unless noted.
The nature of test [8]: Cytotoxicity counterscreen for inhibitors of SARS-CoV-2 cell entry (AID 1645845). Note: nearly all actives have a fitted effect of over 50% in size. The gist of the method: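 Counterscreen run in the same HEK293-ACE2 line as the pseudotyped-particle entry assay, without particles. Viability after 48 h at 37 C was read as ATP luminescence, scaled between cell-containing and cell-free wells.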
Test [9] in a line: Validation screen for inhibitors of Lassa infection (AID 463096).
Test [10] can be described thus: Primary qHTS to identify inhibitors of SARS-CoV-2 cell entry (AID 1645846). Note: nearly all actives have a fitted effect of over 45% in size. Particulars: activity change, negative = inhibition: at 57.1 µM (top of the series) unless noted. The gist of the method: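 Using luciferase-reporting pseudoviruses carrying Wuhan-Hu-1 spike, the screen tracks entry into stably ACE2-expressing cells over 48 hr. Activity is expressed relative to spike particles versus particles lacking any fusion protein.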

A short description of test [11]: Confirmatory qHTS to identify inhibitors of SARS-CoV-2 cell entry (AID 1645844). Note: potency is the fitted concentration of half-maximal effect; nearly all actives have a fitted effect of over 45% in size. The gist of the method:
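HEK293-ACE2, overnight seeding; cpd 1 h, 37C/5% CO2; + SARS-CoV-2-S MLV PP (Wuhan-Hu-1, ΔC19); 48 h; Bright-Glo luminescence. Data normalised to S PP and bald PP wells.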

Test [12] in a line: VSVG counterscreen qHTS to identify inhibitors of SARS-CoV-2 cell entry (AID 1645847). Note: potency is the fitted concentration of half-maximal effect; nearly all actives have a fitted effect of over 65% in size. The procedure, abridged: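 Entry of VSV-G pseudotyped particles into human ACE2-expressing HEK293 cells was measured by luciferase luminescence 48 h after infection, with compound added 1 h beforehand.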
The target in test [13] is Alpha-galactosidase (Coffea arabica) (UniProt Q42656). Briefly: Counterscreen for Glucocerebrosidase Inhibitors: qHTS Assay for Coffee Bean alpha-Galactosidase at pH 4.5 (AID 957; active = well fitted curve in the direction sought with a large enough effect; an effect the other way counts as inactive or inconclusive;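 note: plate controls were enzyme alone for no effect and no enzyme for full effect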). The procedure, abridged:
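Fluorogenic read-out: 4-methylumbelliferone at Ex 365/Em 440 nm after NaOH/glycine stop (pH 10). Enzyme 2 nM, 4-MU-alpha-galactoside 80 uM, citrate buffer pH 4.5, 20 min RT; normalized to no-enzyme and enzyme controls.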

Test [14] shares this target. Briefly: Counterscreen for Glucocerebrosidase Inhibitors: qHTS Assay for Coffee Bean alpha-Galactosidase at pH 5.9 (AID 998; active = well fitted curve in the direction sought with a large enough effect; an effect the other way counts as inactive or inconclusive;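 note: plate controls were uninhibited enzyme for no effect and no-enzyme basal signal for full effect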). The gist of the method:
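Enzyme 2 nM + cpd (0.7 nM–77 uM titration) + 4-MU-alpha-Gal 80 uM, pH 5.9 citrate/Tween-20, RT 20 min, NaOH/glycine stop pH 10, fluor 365/440. Normalized to no-enzyme and full-activity controls; Hill-fit AC50.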

The nature of test [15]: Inducers of the Endoplasmic Reticulum Stress Response (ERSR) in human glioma: Validation (AID 504836; active = well fitted curve in the direction sought with a large enough effect; an effect the other way counts as inactive or inconclusive; note: 0% is about no effect). The procedure, abridged:
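Stably transfected U87-MG glioma cells carrying a GRP78-based luciferase sensor; 16 h compound incubation. Luminescence end-point read 10 min after Bright-Glo addition at room temperature.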

Test [16] in a line: qHTS Assay for Lipid Storage Modulators (AID 1519). The following applies: Drosophila S3 cells, BODIPY lipid droplet/cell ratio, laser cytometry, cells loaded with oleic acid. The gist of the method: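 Cells seeded at 5,000 per well were treated with compounds over a concentration series and loaded with oleic acid (400 uM, as added). Lipid droplet fluorescence (488 nm excitation, 500-530 nm channel) was read by laser-scanning cytometry and normalized to 20 uM Triacsin C.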

A short description of test [17]: Primary qHTS for small molecule stabilizers of the endoplasmic reticulum resident proteome: Secreted ER Calcium Modulated Protein (SERCaMP) assay (AID 1508630; active = well fitted curve in the direction sought with a large enough effect; an effect the other way counts as inactive or inconclusive; note: % is set by controls: 0 for no effect and ±100 for the full control effect). The procedure, abridged: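 The SH-SY5Y reporter protocol was run at 3 concentrations up to 38.3 uM (primary) or 11 concentrations (follow-up): 16 h compound, 100 nM thapsigargin for 4 h, then extracellular luciferase luminescence.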

Chain of Alpha-galactosidase (Coffea arabica) (Q42656 whole entry, looked up): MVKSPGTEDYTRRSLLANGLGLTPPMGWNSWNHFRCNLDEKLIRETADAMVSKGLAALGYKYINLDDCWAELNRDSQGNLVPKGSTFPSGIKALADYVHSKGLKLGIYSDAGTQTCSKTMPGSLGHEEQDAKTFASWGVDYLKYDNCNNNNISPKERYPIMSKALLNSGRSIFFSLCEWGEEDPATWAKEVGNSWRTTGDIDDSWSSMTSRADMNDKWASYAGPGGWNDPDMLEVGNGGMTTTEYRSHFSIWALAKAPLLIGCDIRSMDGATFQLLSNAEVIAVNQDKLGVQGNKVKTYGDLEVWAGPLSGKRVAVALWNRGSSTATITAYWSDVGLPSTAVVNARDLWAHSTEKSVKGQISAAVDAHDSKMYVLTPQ
Chain of Nucleoprotein (Lymphocytic choriomeningitis virus (strain Armstrong)) (P09992 whole entry, looked up): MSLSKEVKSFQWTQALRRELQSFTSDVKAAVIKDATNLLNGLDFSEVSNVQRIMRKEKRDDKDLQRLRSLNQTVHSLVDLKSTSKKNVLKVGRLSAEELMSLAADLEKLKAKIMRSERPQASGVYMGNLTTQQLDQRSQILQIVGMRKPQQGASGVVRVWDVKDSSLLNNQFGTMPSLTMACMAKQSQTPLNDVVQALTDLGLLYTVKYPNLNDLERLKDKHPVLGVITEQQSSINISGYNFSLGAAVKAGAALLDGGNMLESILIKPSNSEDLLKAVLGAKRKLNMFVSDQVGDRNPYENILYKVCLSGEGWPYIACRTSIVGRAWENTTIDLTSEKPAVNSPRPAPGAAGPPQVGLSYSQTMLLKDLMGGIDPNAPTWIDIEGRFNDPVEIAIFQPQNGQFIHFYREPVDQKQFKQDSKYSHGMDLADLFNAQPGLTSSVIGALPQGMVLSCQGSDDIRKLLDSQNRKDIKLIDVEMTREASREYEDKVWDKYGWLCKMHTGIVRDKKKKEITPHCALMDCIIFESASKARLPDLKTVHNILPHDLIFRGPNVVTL

As to `CCCCCCCCCCCCCCCC(=O)O[C@@H]1CC(C)=C(/C=C/C(C)=C/C=C/C(C)=C/C=C/C=C(C)/C=C/C=C(C)/C=C/C2=C(C)C[C@@H](OC(=O)CCCCCCCCCCCCCCC)CC2(C)C)C(C)(C)C1`, the Potency entry in [1], in test [2], in test [3], in test [4], in test [6] and in [8] was “inactive” in each case. The result in test [5] and in test [7] was inactive.

Turning to `COc1ccc(CCN(C)CCCC(C#N)(c2ccc(OC)c(OC)c2)C(C)C)cc1OC` (stereo not given), the compound was called inactive in test [9], in [5] and in test [7]. The Potency result in test [1], in test [2], in test [3] and in [4] was “inactive” each time.

On to `Cc1ccc(NC(=O)C2(c3ccc4c(c3)OC(F)(F)O4)CC2)nc1-c1cccc(C(=O)O)c1`, for which the Potency in [1] was 0.0385 µM (active); in test [2] it was 0.0432 µM (active); in test [3] it was 0.0685 µM (active); in test [4] it was 0.0217 µM (active). Besides, the result in test [5] and in test [7] was inactive. The Potency result in test [6], in test [8] and in test [10] was “inactive” throughout. Also, the activity change, negative = inhibition in test [10] was -24.6%.

Turning to `N#CC(c1ccc(Cl)cc1)c1c(Cl)cc(-n2ncc(=O)[nH]c2=O)cc1Cl` (stereo not given), the Potency entry in test [1], in test [2], in test [3], in test [4] and in test [8] was “inactive” each time. Further, the result in [5] and in test [7] was inactive. The values for the Potency in test [11] and in test [12] were 0.0136 µM (active) and 21.5 µM (active), respectively.

Turning to `NC(N)=NCc1cccc(I)c1`, the call in test [13], in test [14], in test [15], in [5] and in test [7] was inactive. Besides, the Potency entry in test [9], in test [1], in [2], in [3], in test [4] and in [6] was “inactive” each time. Further, the Potency entry in test [8] was “inactive”.

In the case of `Clc1ccc2c(c1)N=C(N1CCNCC1)c1ccccc1N2`, the Potency result in test [1], in [2], in [3] and in test [4] was “inactive” in each case.

On to `CO[C@H]1[C@@H](O)[C@H](N)[C@@H](O[C@H]2O[C@H]([C@H](C)N)CC[C@H]2N)[C@H](O)[C@@H]1N(C)C(=O)CN`, for which the Potency entry in test [1], in test [2], in [3], in test [4], in test [6] and in [8] was “inactive” each time. Also, the call in [5] and in [7] was inactive. Besides, the activity change, negative = inhibition in [10] is -5.5%.

Consider `CC(C)(O)C1OC2CCC3(C)C(O)(CCC4Cc5c([nH]c6ccccc56)C43C)C2=CC1=O` (stereo not given), for which the Potency result in test [1], in test [2], in [3] and in test [4] was “inactive” in each case.

Consider `CC(C)COC(=O)OCN1C(=O)CN(CCN2CC(=O)N(COC(=O)OCC(C)C)C(=O)C2)CC1=O`, for which the compound was called inactive in test [13], in [14], in test [15], in test [5] and in [7]. In addition, the Potency entry in [9], in test [1], in test [2], in [3], in test [4] and in [6] was “inactive” each time. Also, the Potency result in test [8] is “inactive”.

Turning to `Cc1c(-c2ccc(O)cc2)n(Cc2ccc(OCCN3CCCCCC3)cc2)c2ccc(O)cc12`, the Potency entry in [1], in test [2], in test [3], in test [4] and in test [8] was “inactive” in each case. Further, the Potency in test [6] was 10 µM (active); in test [11], 15.2 µM (active). Further, the compound was called inactive in test [7].

As for `O=C1CCCC(=O)C1C(=O)c1ccc(C(F)(F)F)cc1[N+](=O)[O-]`, the Potency entry in test [1], in test [2], in test [3], in test [4], in [6] and in [8] was “inactive” each time. In addition, the Potency result in test [10] was “inactive”. Besides, the compound was classed as inactive in test [5] and in test [7].

Regarding `C=C1C(=O)[C@@]23C(CC[C@@H]1[C@H]2O)[C@@]12CO[C@]3(O)[C@@H](O)[C@@H]1C(C)(C)CC[C@@H]2O` (stereo not given in full), the Potency was 9.68 µM (active) in test [1], 6.85 µM (active) in test [2], 2.17 µM (active) in test [3] and 1.22 µM (active) in test [4].

Consider `CC(O)[C@H]1CC[C@H]2[C@@H]3CC[C@@H]4C[C@@H](O)CC[C@]4(C)[C@H]3CC[C@]12C` (stereo not given in full), for which the Potency entry in [1], in test [2], in test [3], in [4], in test [6] and in test [8] was “inactive” throughout. The outcome in test [5] and in test [7] was “inactive [at 114 µM]” in each case. For the same compound, the activity change, negative = inhibition in test [10] is -11.6% [at 114 µM].

For the compound `O=S(=O)(c1cccc2c(Cl)cccc12)N1CCCNCC1`, the call in test [13], in [14] and in [15] was inactive. Also, the Potency result in test [9], in test [1], in test [2], in test [3] and in test [4] was “inactive” throughout.

As to `C[N+]1(CCCCC[N+]2(C)CCCC2)CCCC1`, the compound was classed as inactive in test [13], in test [14], in test [15], in test [5] and in [7]. Also, the Potency entry in test [9], in test [1], in test [2], in test [3], in [4] and in test [6] was “inactive” throughout. Further, the Potency entry in test [8] was “inactive”.

Regarding `C[N+](C)([O-])CCNc1ccc(NCC[N+](C)(C)[O-])c2c1C(=O)c1c(O)ccc(O)c1C2=O`, the Potency result in test [1], in test [2], in test [3], in test [4] and in test [8] was “inactive” in each case. Also, the results for the Potency in [11] and in test [12] were 19.2 µM (active) and 10.8 µM (active), respectively. The activity change, negative = inhibition in test [10] is -13.5%.

For the compound `O=c1ccc2c(O)c3ccoc3cc2o1`, the activity change, negative = inhibition in [16] (at 57.5 µM (top of the series)) is 15.3% (inactive). For the same compound, the values for the max response in [16] (measured here: cell count channel max response) and in [16] (measured here: lipid channel max response) were 7.8% and 27.4%, respectively. Also, the Potency result in [1], in [2], in test [3] and in test [4] was “inactive” throughout.

For `CC1(C)OC1COc1c2occc2cc2ccc(=O)oc12` (stereo not given), the Potency entry in test [1], in test [2], in [3], in test [4] and in test [17] was “inactive” throughout.

On to `C[C@H](NC(=O)[C@@H](O)c1cc(F)cc(F)c1)C(=O)N[C@@H]1C(=O)N(C)c2ccccc2-c2ccccc21`, for which the Potency entry in test [1], in [2], in test [3], in test [4] and in test [8] was “inactive” throughout.

Take `C=C1C2C[C@]3(C4CC5[C@@]6(C)CC[C@H](O)[C@@]5(C3CC2=O)C4[N+]([O-])(CC)C6)[C@@H]1O` (stereo not given in full): the Potency result in test [1], in [2], in test [3], in [4] and in test [17] was “inactive” throughout.
